Screens (PubChem)
Bcl-xL primary: Bcl-xL (human) inhibition. Q07817. GST-Bcl-xL / FITC-Bim BH3 peptide fluorescence polarization. inhibition, % at 10.9 µM. hit rate 0.7% among 320,000. AID 2129;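 active means inhibition above the mean of all tested compounds plus 3 SD, cutoff set per campaign, cut at about 30% in these data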;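 further: inhibitors lower millipolarization by displacing the labeled peptide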
Target sequence (Q07817 whole entry, looked up): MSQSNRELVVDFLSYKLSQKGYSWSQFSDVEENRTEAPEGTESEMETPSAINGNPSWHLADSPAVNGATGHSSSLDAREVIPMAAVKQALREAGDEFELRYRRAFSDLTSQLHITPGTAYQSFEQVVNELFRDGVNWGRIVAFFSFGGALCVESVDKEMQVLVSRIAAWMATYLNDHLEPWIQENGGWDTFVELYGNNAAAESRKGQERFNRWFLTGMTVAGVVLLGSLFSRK
GLD-1 TGE inh: GLD-1-TGE RNA interaction inhibition (C. elegans). hit rate 0.44% among 320,000. purified GLD-1 + fluorescein TGE RNA, fluorescence polarization. AID 2280. inhibition, % at 5.96 µM. Q17339;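 active means percent inhibition above a per-plate cutoff, the plate mean of test compounds plus 3 SD, cut at about 30% in these data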
Target sequence (Q17339 whole entry, looked up): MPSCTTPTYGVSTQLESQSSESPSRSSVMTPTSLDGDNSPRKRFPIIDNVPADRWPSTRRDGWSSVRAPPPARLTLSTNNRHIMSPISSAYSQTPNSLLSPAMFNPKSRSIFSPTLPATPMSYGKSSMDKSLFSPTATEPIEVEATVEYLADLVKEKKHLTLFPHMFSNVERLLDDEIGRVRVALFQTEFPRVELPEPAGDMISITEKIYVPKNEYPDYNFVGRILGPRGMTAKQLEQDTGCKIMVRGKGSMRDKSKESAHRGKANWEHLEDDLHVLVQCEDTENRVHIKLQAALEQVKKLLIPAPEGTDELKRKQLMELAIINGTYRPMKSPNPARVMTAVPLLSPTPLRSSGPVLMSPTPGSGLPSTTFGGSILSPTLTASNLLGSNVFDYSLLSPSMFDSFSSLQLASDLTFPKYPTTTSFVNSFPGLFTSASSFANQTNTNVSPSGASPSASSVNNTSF
Bim-Mcl-1: inhibitors of Bim-Mcl-1 interaction, human; Q07820; hit rate 0.1% among 190,000; inhibition, % at 10 µM; Bead-based flow cytometry, Bim peptide-Mcl-1 binding; in the data active means inhibition above about 40%
Mcl1 Bid PPI: disrupts binding of human Mcl-1 to Bid peptide | AID 1021 | hit rate 0.97% among 220,000 | TR-FRET Mcl-1/Bid-Dy647 peptide binding, 1536-well | inhibition, % at 21.7 µM;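 active means compounds that cut the binding signal by more than half at the single screening dose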;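 further: His-tagged Mcl-1 with europium anti-His antibody binding Bid BH3 peptide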
Mcl1 Noxa PPI: Mcl-1/Noxa interaction inhibition; inhibition, % at 21.7 µM; TR-FRET Mcl-1/Noxa peptide binding, 2 h; hit rate 1.5% among 220,000; Q07820; AID 1022;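 active means compounds that cut the protein-peptide binding signal by more than 50% relative to plate controls in a single-dose test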;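 further: His-tagged Mcl-1 with rhodamine Noxa BH3 peptide and terbium anti-His antibody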
MCL1-BIM inh: inhibitors of human MCL1 binding to BIM-BH3 peptide; Q07820; GST-MCL1 / FITC-Bim-BH3 fluorescence polarization; inhibition, % at 10.9 µM; hit rate 0.68% among 320,000;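 active means inhibition above the mean inhibition of all tested compounds plus 3 SD, set per campaign, cut at about 40% in these data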;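 further: higher means more loss of mP so more displacement of Bim peptide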
Bcl-xL conf: counter-screen for MCL1 inhibitors: confirmation of human Bcl-xL inhibitors | shares compounds with MCL1-BIM inh | GST-Bcl-xL / FITC-Bim BH3 peptide FP binding | inhibition, % at 10.9 µM | hit rate 54% among 1,700 | AID 2166;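 active means inhibition above a cutoff equal to the mean inhibition of all tested compounds plus 3 SD, cut at about 30% in these data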
MCL1 inh confirm: MCL1-BIM-BH3 interaction inhibition, confirmation; shares compounds with MCL1-BIM inh; GST-MCL1 / FITC-Bim-BH3 fluorescence polarization; inhibition, % at 10.9 µM; hit rate 61% among 1,700; AID 2168;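 active means inhibition above the average of all tested compounds plus 3 SD, cut at about 40% in these data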
GLD1 RNA confirm: confirmation of C. elegans GLD-1 TGE RNA binding inhibitors; shares compounds with GLD-1 TGE inh; GLD-1/FL-TGE RNA fluorescence polarization, biochemical; inhibition, % at 5.96 µM; hit rate 10% among 550; AID 2459;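 active means average inhibition across triplicates above the hit cutoff set in the primary screen, cut at about 32% in these data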
Large screens that a line does not name were inactive (follow-up assays come after a bar, where shown). Rows were chosen to be rich in hits. Some 2.3% of all compounds tested hit in one or more screens of this group.

CCCn1c(/N=C/c2c[nH]c3ccccc23)nc2ccccc21	Bcl-xL primary 80, GLD-1 TGE inh 40, MCL1-BIM inh 83 | Bcl-xL conf inactive | MCL1 inh confirm inactive | GLD1 RNA confirm inactive
O=C(O)C(CO)(c1ccccc1)c1ccccc1	none (no result: Bim-Mcl-1, Mcl1 Bid PPI, Mcl1 Noxa PPI)
CC1CCC(NC(=O)c2ccc(NC3=NC4CS(=O)(=O)CC4S3)cc2)CC1 (configuration not stated)	none (no result: Bim-Mcl-1, Mcl1 Bid PPI, Mcl1 Noxa PPI)
CCOC(=O)C1C(c2ccc3c(c2)OCO3)NC(=O)NC1(O)C(F)(F)F (configuration not stated)	Bcl-xL primary 60, GLD-1 TGE inh 33, MCL1-BIM inh 55 | Bcl-xL conf inactive | MCL1 inh confirm inactive | GLD1 RNA confirm inactive
COc1ccc2[nH]c(C)c(CCN(Cc3cccs3)C(=S)Nc3cccc(F)c3)c2c1	Bcl-xL primary 59, GLD-1 TGE inh 53, MCL1-BIM inh 63 | Bcl-xL conf inactive | MCL1 inh confirm inactive | GLD1 RNA confirm inactive
N#Cc1c(Cl)nc(N/N=C/c2ccccc2)c(Cl)c1Cl	none
CC1=C(c2ccccc2)[N+](=O)C2(CCCC2)N1[O-]	none
O=C(CS(=O)(=O)c1cn(Cc2ccc(Cl)cc2)c2ccccc12)N1CCCC1	none
COC(=O)c1cc2c(C)cc3ccc(C)cn3c-2c1C(=O)OC	Bcl-xL primary 93, GLD-1 TGE inh 55, MCL1-BIM inh 99 | Bcl-xL conf 75 | MCL1 inh confirm 98 | GLD1 RNA confirm 41
COc1ccc(NC(=O)/C(C#N)=C\c2ccc(Br)o2)cc1	none (no result: Bim-Mcl-1)
COc1ccc(CCNC(=O)CSc2nc(=O)n3cc(C)ccc3n2)cc1OC	none (no result: Bim-Mcl-1, Mcl1 Bid PPI, Mcl1 Noxa PPI)
CC(C)Sc1nc(N2CCOCC2)c2c(c1C#N)CC(C)(C)N(C)C2	Bcl-xL primary 50, GLD-1 TGE inh 39, MCL1-BIM inh 50 | Bcl-xL conf inactive | MCL1 inh confirm inactive | GLD1 RNA confirm inactive
O=[N+]([O-])c1nn(-c2ccc3c(c2)OCCO3)n(O)c1=NCc1ccc(F)cc1Cl	Bcl-xL primary 79, GLD-1 TGE inh 32, MCL1-BIM inh 67 | Bcl-xL conf inactive | MCL1 inh confirm inactive | GLD1 RNA confirm inactive
Cc1occc1C(=O)Nc1ccc([N+](=O)[O-])cc1Br	none (no result: Bim-Mcl-1, Mcl1 Bid PPI, Mcl1 Noxa PPI)
Oc1ccccc1/C=N/c1c(-c2ccco2)nc2ccccn12	none
O=C1NC(=S)N/C1=C/c1cc2c(cc1[N+](=O)[O-])OCO2	Bcl-xL primary 53, GLD-1 TGE inh 42, MCL1-BIM inh 67 (no result: Bim-Mcl-1, Mcl1 Bid PPI, Mcl1 Noxa PPI) | Bcl-xL conf inactive | MCL1 inh confirm inactive | GLD1 RNA confirm inactive
CC(C(=O)Nc1ccccc1)N(C)CCOc1ccc(Br)cc1 (configuration not stated)	none
Cc1c(Br)cc(C(=O)O)c(C)c1C	none
CCN(c1ccc(OC)cc1)S(=O)(=O)c1nnc(NC(=O)CC(C)C)s1	none (no result: Bim-Mcl-1, Mcl1 Bid PPI, Mcl1 Noxa PPI)
Cc1ccc(S(=O)(=O)N(C)Cc2ccc(C(=O)NN=C3C4CC5CC(C4)CC3C5)cc2)cc1	none
CCOC(=O)Oc1ccc(/C=C2\N=C(C)OC2=O)cc1	none (no result: Bim-Mcl-1, Mcl1 Bid PPI, Mcl1 Noxa PPI)
O=C(CN1CCOCC1)NNC(=O)c1ccc(Cl)cc1	none (no result: Bcl-xL primary, Bim-Mcl-1, Mcl1 Bid PPI, Mcl1 Noxa PPI, MCL1-BIM inh)
Cc1ccc(C(=O)NC(=S)Nc2ccccc2N2CCOCC2)cc1C	none (no result: Bim-Mcl-1, Mcl1 Bid PPI, Mcl1 Noxa PPI)
S=C(Nc1ccc2nc(-c3ccccn3)c(-c3ccccn3)nc2c1)N1CCOCC1	Bcl-xL primary 60, GLD-1 TGE inh 40, MCL1-BIM inh 87 | Bcl-xL conf 31 | MCL1 inh confirm inactive | GLD1 RNA confirm inactive
O=C(O)c1ccc2c(c1)C(=O)/C(=C\c1ccco1)C2=O	Bcl-xL primary 41, Mcl1 Noxa PPI 66, MCL1-BIM inh 64 | Bcl-xL conf inactive | MCL1 inh confirm inactive
CNc1nnc(Sc2ncccc2[N+](=O)[O-])s1	Bcl-xL primary 64, GLD-1 TGE inh 40, MCL1-BIM inh 62 (no result: Bim-Mcl-1) | Bcl-xL conf inactive | MCL1 inh confirm inactive | GLD1 RNA confirm inactive
CC(=O)C1=C(C)OC(N)=C(C#N)C1c1ccco1 (configuration not stated)	Bcl-xL primary 60, GLD-1 TGE inh 39, MCL1-BIM inh 59 | Bcl-xL conf inactive | MCL1 inh confirm inactive | GLD1 RNA confirm inactive
N#CC1(C#N)COC23CCCCC2C1(C#N)C(=N)O3 (configuration not stated)	Bcl-xL primary 68, GLD-1 TGE inh 45, MCL1-BIM inh 78 | Bcl-xL conf inactive | MCL1 inh confirm inactive | GLD1 RNA confirm inactive
CCCCSc1ccc(NC(=O)c2cccnc2)cc1	Bcl-xL primary 76, GLD-1 TGE inh 41, MCL1-BIM inh 77 | Bcl-xL conf inactive | MCL1 inh confirm inactive | GLD1 RNA confirm inactive
CCn1c(CSc2nnc3ccccn23)nc2cc(C(=O)O)ccc21	Bcl-xL primary 99, GLD-1 TGE inh 95, MCL1-BIM inh 110 | Bcl-xL conf 64 | MCL1 inh confirm 86 | GLD1 RNA confirm 32
O=C1NC(=S)CN1c1ccccc1	Bcl-xL primary 70, GLD-1 TGE inh 69, MCL1-BIM inh 79 (no result: Bim-Mcl-1) | Bcl-xL conf inactive | MCL1 inh confirm inactive | GLD1 RNA confirm inactive
Cc1cc2ccccc2n1CCNC(=O)COc1ccccc1	Bcl-xL primary 41, GLD-1 TGE inh 72, MCL1-BIM inh 63 | Bcl-xL conf inactive | MCL1 inh confirm inactive | GLD1 RNA confirm inactive
COc1cccc(N2CCN(C3CC(=O)N(c4ccc(F)c(Cl)c4)C3=O)CC2)c1 (configuration not stated)	none
COc1ccc(Nc2nnc(SCc3cc(=O)n4ccsc4n3)s2)cc1	Bcl-xL primary 66, GLD-1 TGE inh 41, MCL1-BIM inh 68 | Bcl-xL conf inactive | MCL1 inh confirm inactive | GLD1 RNA confirm 36
CC(C)C[C@H]1C(=O)N2CCC[C@H]2[C@]2(O)O[C@](NC(=O)[C@@H]3C=C4c5cccc6[nH]c(Br)c(c56)CC4N(C)C3)(C(C)C)C(=O)N12 (some centres not stated)	Bcl-xL primary 87, GLD-1 TGE inh 95, MCL1-BIM inh 111 | Bcl-xL conf inactive | MCL1 inh confirm inactive
O=c1c2ccccc2nc2n1CC/C2=C/N1CCN(c2cccc(C(F)(F)F)c2)CC1	Bcl-xL primary 50, GLD-1 TGE inh 42, MCL1-BIM inh 56 | Bcl-xL conf inactive | MCL1 inh confirm inactive | GLD1 RNA confirm inactive
